From PubChem BioAssay (NCATS)
Records with an inconclusive call do not appear. Active and inactive are the calls of the source. Calls come from the whole dose curve; as a rule, active = well fitted inhibition curve with a large enough effect in the repeat runs; inconclusive = weak or mixed curves; inactive = no such curve, though single readings can be large or run the other way.

molecular target: Cytochrome P450 2C9 (Homo sapiens) (UniProt P11712); assay: Cytochrome P450 family 2 subfamily C member 9 (CYP2C9) small molecule antagonists: luciferase biochemical (cell-free) qHTS assay (AID 1645842); settings: P450-Glo CYP2C9 enzyme assay, luciferin luminescence; series mostly up to 57.4 µM; note: nearly all actives have a fitted effect of over 55% in size
Sequence (P11712 whole entry, looked up): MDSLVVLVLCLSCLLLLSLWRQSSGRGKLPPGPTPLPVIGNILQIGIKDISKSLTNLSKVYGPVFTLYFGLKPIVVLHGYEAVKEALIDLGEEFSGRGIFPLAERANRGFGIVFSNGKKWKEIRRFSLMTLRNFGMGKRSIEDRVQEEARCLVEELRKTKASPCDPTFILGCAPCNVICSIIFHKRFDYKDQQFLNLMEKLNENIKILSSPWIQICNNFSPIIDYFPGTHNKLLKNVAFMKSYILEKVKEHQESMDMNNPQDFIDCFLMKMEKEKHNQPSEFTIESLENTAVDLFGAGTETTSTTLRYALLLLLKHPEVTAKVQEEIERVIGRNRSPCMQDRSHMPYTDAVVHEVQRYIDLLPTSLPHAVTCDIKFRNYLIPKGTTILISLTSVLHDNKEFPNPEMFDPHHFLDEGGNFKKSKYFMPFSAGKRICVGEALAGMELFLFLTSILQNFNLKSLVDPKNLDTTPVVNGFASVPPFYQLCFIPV
Procedure: National Center for Advancing Translational Sciences [NCATS] Assay Overview: Cytochrome P450 (CYP) enzymes are membrane-bound hemeproteins that play a key role in metabolism of drugs and xenobiotics. Assaying the effect of chemicals on CYP isozymes is useful to minimize the adverse drug reactions and toxicities in drug development process. Chemical compounds were tested for their effect on CYP enzyme activities by using P450-Glo (TM) screening systems (Promega Corporation, Madison, WI). These systems provide a luminescent method containing proluciferin substrates and are converted to luciferin products by CYP isozymes. The luciferin products formed are detected with a luciferin detection reagent, and the amount of light produced is proportional to CYP activity. P450-Glo (TM) CYP2C9 screening system (Catalog. No. V9790) was used to detect the compounds that interfere in CYP2C9 activity.
Assay Protocol Summary: Two ul of enzyme-substrate mix supplemented with 0.4% Bovine Serum Albumin was dispensed into medium binding white/solid 1536-well plates (Greiner Bio-One North America Inc., Monroe, NC) using a Flying Reagent Dispenser (FRD, Aurora Discovery, San Diego, CA). […] The assay plates were incubated at room temperature for 10 min. Then 2 ul of NADPH regeneration solution was added to each well of the assay plates using an FRD and incubated at 37C for 1 h. The reaction was stopped by adding 4 ul of detection reagent using an FRD and after 20 min incubation at room temperature, the luminescence signal was measured using a ViewLux plate reader (Perkin Elmer, Shelton, CT). Data were expressed as relative luminescence units.
Potency is the fitted concentration of half-maximal effect.

**Q.** CC(NC(=O)CCc1nc2ccccc2c(=O)[nH]1)c1ccccc1 (stereo not given) was tested. Which Potency did it give?
**A.** inactive

**Q.** How did the Potency turn out when N#Cc1ccc(C(=O)N2CCC3(CC2)N=C(N)c2c(F)ccc(F)c2N3)cn1 was run?
**A.** inactive

**Q.** For COc1ccc(C(=O)C2CCN(CC(=O)N(Cc3nc4c(c(=O)[nH]3)COCC4)CC3CC3)CC2)cc1, which Potency is on record?
**A.** 8.49 µM (active)

**Q.** Which Potency does the source give for Cn1ncnc1COc1nn2c(-c3cc(F)ccc3F)nnc2cc1C(C)(C)C here?
**A.** 9.52 µM (active)

**Q.** C#CCN(Cc1cc2c(=O)n(C)c(CN3CCN(C)CC3)nc2cc1Cl)c1ccc(C(=O)NCc2cccnc2)cc1 was tested. Which Potency did it give?
**A.** 12 µM (active)

**Q.** Which Potency does the source give for CCN(CC)CCN(Cc1ccc(-c2ccc(C(F)(F)F)cc2)cc1)C(=O)Cn1c(SCc2ccc(F)cc2)nc(=O)c2c1CCC2 here?
**A.** 23.9 µM (active)

**Q.** CCCNc1ccc2ncc(-c3ccc4[nH]ncc4c3)n2n1 was tested. Which Potency did it give?
**A.** inactive

**Q.** For Cc1ccc(-c2ccc3c(ccc4sc5c(c43)NC[C@@H](C)NC5=O)n2)cn1, which Potency is on record?
**A.** inactive

**Q.** CCCN1CCC(c2cccc(S(C)(=O)=O)c2)CC1 was tested. Which Potency did it give?
**A.** inactive

**Q.** O=C(NCc1cccc(O)c1)c1cc2cc(F)ccc2[nH]1 was tested. Which Potency did it give?
**A.** 13.5 µM (active)

**Q.** For CCN1CCN(Cc2ccc(NC(=O)Nc3ccc(Oc4cc(NC)ncn4)cc3)cc2C(F)(F)F)CC1, which Potency is on record?
**A.** inactive

**Q.** How did the Potency turn out when CC(C)(F)C[C@@H](N[C@@H](c1ccc(-c2ccc(S(C)(=O)=O)cc2)cc1)C(F)(F)F)C(=O)NC1(C#N)CC1 was run?
**A.** 19 µM (active)

**Q.** Which Potency does the source give for O=C(c1cc2c(cc1F)OC(c1ccc(F)cc1)(c1ccc(Cl)cc1Cl)O2)N1CCOCC1 (stereo not given) here?
**A.** 10.7 µM (active)

**Q.** For CCC(CC)C(=O)Nc1sc2c(c1C#N)CCC(C(C)(C)CC)C2 (stereo not given), which Potency is on record?
**A.** 5.35 µM (active)

**Q.** C[C@@H](Oc1cc(-n2cnc3ccc(OC4CCN(C)CC4)cc32)sc1C(N)=O)c1ccccc1C(F)(F)F was tested. Which Potency did it give?
**A.** 8.49 µM (active)

**Q.** For C=C(F)c1sc(CNCCCNc2cc(=O)c3ccccc3[nH]2)c(C)c1Br, which Potency is on record?
**A.** 2.13 µM (active)

**Q.** With C[C@H]1Oc2cc(cnc2N)-c2c(nn(C)c2C#N)CN(C)C(=O)c2ccc(F)cc21 as the molecule, how does the Potency read?
**A.** 6.01 µM (active)

**Q.** How did the Potency turn out when N#Cc1ccc2[nH]cc(CCCCN3CCN(c4ccc5oc(C(N)=O)cc5c4)CC3)c2c1 was run?
**A.** 13.5 µM (active)

**Q.** Cc1nc(NC(=O)N2CCCC2C(N)=O)sc1-c1csc(C(C)(C)C)n1 (stereo not given) was tested. Which Potency did it give?
**A.** inactive

**Q.** For CNC(=O)c1ccccc1Nc1nc(Nc2ccc(N3CCNCC3)cc2)ncc1Cl, which Potency is on record?
**A.** 6.01 µM (active)

**Q.** O=c1[nH]ccc2cc(OC3CCNCC3)ccc12 was tested. Which Potency did it give?
**A.** inactive

**Q.** For O=C(c1cccc(Cl)c1F)N1CCN(Cc2cccc(Nc3nccs3)n2)CC1, which Potency is on record?
**A.** 3.38 µM (active)

**Q.** CN[C@H](C(=O)N[C@H](C(=O)N(C)[C@H](/C=C(\C)C(=O)O)C(C)C)C(C)(C)C)C(C)(C)c1ccccc1 was tested. Which Potency did it give?
**A.** inactive

**Q.** Which Potency does the source give for CC(C)[C@@](C)(O)[C@@H]1CN(c2nc(-c3[nH]nc4ncccc34)c(F)cc2Cl)CCN1 here?
**A.** 12 µM (active)

**Q.** How did the Potency turn out when O=S(=O)(NCC1CC1)c1ccc(Nc2nccc(N3CCCc4cc(O)ccc43)n2)cc1 was run?
**A.** 1.07 µM (active)

**Q.** Which Potency does the source give for CCCC(=O)C1CCN(c2ncnc3c2CN(C(=O)c2ccc(-c4ccccc4)cc2)CC3)CC1 here?
**A.** 3.01 µM (active)

**Q.** Which Potency does the source give for COc1ccc(C2(O)CCC(N3CC[C@@H](NC(=O)CNC(=O)c4cccc(C(F)(F)F)c4)C3)CC2)cn1 (stereo not given in full) here?
**A.** inactive

**Q.** For Cc1ccc(NC(=O)C(=O)NC2CC(C)(C)NC(C)(C)C2)cc1, which Potency is on record?
**A.** inactive

**Q.** How did the Potency turn out when COc1ccc(Cl)c(Nc2nc3ccccc3nc2NS(=O)(=O)c2cccc(NC(=O)C(C)(C)N)c2)c1 was run?
**A.** 2.68 µM (active)

**Q.** With O=C(Nc1nc2ccccc2n1CCc1ccccc1)c1ccccc1 as the molecule, how does the Potency read?
**A.** 8.49 µM (active)

**Q.** For COc1cc2ncnc(Nc3ccc(O)cc3)c2cc1OC, which Potency is on record?
**A.** inactive

**Q.** With Cc1cc(Nc2cc(N3CCN(C)CC3)nc(/C=C/c3ccccc3)n2)n[nH]1 as the molecule, how does the Potency read?
**A.** inactive

**Q.** With CN(C)c1nc(NC2CCC(NCCc3ccc(Br)cc3OC(F)(F)F)CC2)nc2ccccc12 (stereo not given) as the molecule, how does the Potency read?
**A.** 7.56 µM (active)

**Q.** For CC1(c2nc3c(C(N)=O)cccc3[nH]2)CCCN1 (stereo not given), which Potency is on record?
**A.** inactive

**Q.** CC1CCCCN1S(=O)(=O)c1ccc(N2CCCC2=O)cc1 (stereo not given) was tested. Which Potency did it give?
**A.** 15.1 µM (active)

**Q.** For O=C(c1cn(Cc2cncn2Cc2ccc(Br)cc2)cc1-c1cccc2ccccc12)N1CCOCC1, which Potency is on record?
**A.** 1.69 µM (active)

**Q.** How did the Potency turn out when COc1cc2c(cc1OC)-c1[nH]nc(Nc3cccc(F)c3)c1C2 was run?
**A.** 8.49 µM (active)

**Q.** With COc1cc2nc(N3CCC(N4CCCCC4)CC3)nc(NC3CCCCCC3)c2cc1OC as the molecule, how does the Potency read?
**A.** inactive

**Q.** With O=C1CC2(CCCC2)[C@H](O)C(=O)N1CCCCN1CCN(c2ncccn2)CC1 as the molecule, how does the Potency read?
**A.** 10.7 µM (active)

**Q.** For COc1ncc2cc(C(=O)Nc3cc(C(=O)NCc4cccc(Cl)c4)ccc3Cl)c(=O)[nH]c2n1, which Potency is on record?
**A.** 19 µM (active)
